Screening data from PubChem.
HCV inhibitor = blocks hepatitis C virus; Potency, µM (highest dose often 41.8 µM), without a hit: at the highest dose activity change, negative = inhibition, most hits filed as inhibitors; actives 3.4% (n = 340,000); Huh7.5.1 HCVcc-Cre infection, luciferase reporter, 44 h; note: % is set by controls: 0 for no effect and ±100 for the full control effect
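Reporter virus HCVcc-Cre (~0.5 moi) infects cells exposed to compound; seeding density 1,000 cells/well with 4 h settling beforehand. Luminescence, 15 sec read, taken 44 h post-infection following a 15 min RT substrate incubation.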
Vaccinia mCherry = inhibitors of vaccinia virus infection (mCherry reporter signal); Potency, µM (doses to about 36.5 µM), inactives show top-dose activity change, negative = inhibition, most hits filed as inhibitors; actives 0.63% (n = 310,000); Vaccinia virus mCherry reporter infection, fluorescence; calls by dose curve; tested in A549 cells; note: % is set by controls: 0 for no effect and ±100 for the full control effect; nearly all actives have a fitted effect of over 35% in size
Pf growth 48h = inhibits P. falciparum growth in the first generation, 48 h | P. falciparum luciferase growth in erythrocytes, 48 h | Potency, µM (top dose mostly 28.7 µM), without a hit: at the highest dose activity change, negative = inhibition, most hits filed as inhibitors | actives 5.9% (n = 310,000); note: % is set by controls: 0 for no effect and ±100 for the full control effect
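Cell-based growth assay: transgenic P. falciparum expressing firefly luciferase, cultured in red cells within RPMI 1640 containing 0.5% w/v Albumax, 24 mM bicarbonate and gentamycin. A drop in luciferase activity indicates inhibition.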
Pf growth 96h = P. falciparum growth inhibition at 96 hour, primary screen for plastid delayed-death inhibitors; P. falciparum luciferase reporter growth, 96 h; Potency, µM (doses to about 28.7 µM), inactives show top-dose activity change, negative = inhibition, most hits filed as inhibitors; actives 6.9% (n = 320,000); note: % is set by controls: 0 for no effect and ±100 for the full control effect
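Plates of compound plus infected erythrocytes (2% hematocrit, 0.05% parasitemia final) incubate 96 hours, 37 C, 5% CO2. Detection reagent added; reduced luminescence from the parasites' luciferase reporter flags inhibition.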
NS1 function inh = blocks influenza NS1 protein function. Potency, µM (doses to about 46.1 µM), for the others: top-dose activity, positive = more growth. actives 0.4% (n = 270,000). AID 2326; calls by dose curve; note: actives are rising curves; nearly all actives have a fitted effect of over 50% in size
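Read-out: OD600 growth recovery of NS1-expressing budding yeast. Cells grown overnight at 30C in -URA glucose medium, washed, resuspended and diluted 1:100 in 2% galactose assay medium, pH 6.0. Same strain lacking NS1 served as positive control.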
VACV Venus inh = vaccinia inhibition (Venus reporter); Vaccinia virus Venus reporter expression, fluorescence; actives 0.46% (n = 330,000); Potency, µM (doses to about 36.5 µM), for inactives: top-dose activity change, negative = inhibition, hits mostly inhibitors; AID 720580; calls by dose curve; tested in A549 cells; note: % is set by controls: 0 for no effect and ±100 for the full control effect; nearly all actives have a fitted effect of over 30% in size
* = called active by the depositor; [ ] = another dose, or the depositor's remark. Shown are actives, neighbours in structure and some others; about 11% of the full set was active somewhere. Unless noted, calls come from the whole dose curve; as a rule, active = well fitted inhibition curve with a large enough effect; inconclusive = small, poorly fitted or top-dose-only effect, or another doubt; inactive = no such curve, though single readings can be large or run the other way. Potency is the fitted concentration of half-maximal effect.

What do the screens show for `CC(=O)Nc1ccc(-c2nnn(CC(=O)c3ccccc3)n2)cc1Cl`?
HCV inhibitor: -15%; Vaccinia mCherry: -13%; Pf growth 48h: inconclusive; Pf growth 96h: inconclusive; NS1 function inh: -3%; VACV Venus inh: 3%

Results for COc1ccccc1N1CCN(CC(O)COc2ccc(S(=O)(=O)N3CCOCC3)cc2)CC1 (stereo not given) ?
HCV inhibitor: inconclusive; Vaccinia mCherry: -22%; Pf growth 96h: 8.3µM*; NS1 function inh: -4%; VACV Venus inh: -18%

How did CCOc1ccc(N2C(=O)CC(SC(=NC)Nc3cccc(F)c3)C2=O)cc1 (stereo not given) do in these assays?
HCV inhibitor: 1%; Pf growth 96h: 46%; NS1 function inh: -22%; VACV Venus inh: -11%

Results for CCOC(=O)c1cc(CC)sc1NC(=O)CCC(=O)O ?
HCV inhibitor: 9%; Pf growth 48h: -4%; NS1 function inh: -30%; VACV Venus inh: -29%

How did COc1cc(-c2nc(CN3CCN(CC(C)C)C(=O)[C@@H]3C)c(C)o2)ccc1F do in these assays?
HCV inhibitor: inconclusive; Vaccinia mCherry: inactive; Pf growth 48h: 9.3µM*; Pf growth 96h: -29%; NS1 function inh: 3%; VACV Venus inh: -11%

Results for COc1ccc(NC(=O)c2cc(C3CC3)nc3c2cnn3C(C)C)cc1OC ?
HCV inhibitor: 10µM*; Pf growth 48h: inconclusive; Pf growth 96h: 15µM*

How did COc1cc(CCC(=O)NNC(=O)c2ccc(C)cc2)cc(OC)c1OC do in these assays?
HCV inhibitor: 6%; Vaccinia mCherry: -16%; Pf growth 48h: 6%; Pf growth 96h: 7%; VACV Venus inh: -9%

What do the screens show for `CCC(C)NC(=O)CSc1ccc(S(=O)(=O)N2CCN(Cc3ccccc3)CC2)cn1` (stereo not given)?
HCV inhibitor: -29%; Pf growth 48h: inconclusive; Pf growth 96h: 9.3µM*

How did Nc1cc(C(=O)OCC(=O)NC(c2ccccc2)c2ccccc2)ccc1Cl do in these assays?
HCV inhibitor: 12%; Vaccinia mCherry: inactive; Pf growth 48h: -5%; Pf growth 96h: 7%; NS1 function inh: 18%; VACV Venus inh: -1%

How did COCCNC(=O)CN(C(=O)Cn1nnc2ccccc21)c1ccccc1C do in these assays?
HCV inhibitor: 9%; Pf growth 48h: 11%; Pf growth 96h: 13%; NS1 function inh: 2%

How did COCOc1ccc(/C=C2/Oc3cc(OCOC)cc(OCOC)c3C2=O)c(OCOC)c1 do in these assays?
HCV inhibitor: -15%; Vaccinia mCherry: -15%; VACV Venus inh: 16%

Results for CC1CCc2[nH]c3ccc(C(=O)O)cc3c2C1 (stereo not given) ?
HCV inhibitor: 9%; Pf growth 48h: -6%; Pf growth 96h: -28%; NS1 function inh: -104%

Results for CCOc1cccc(C(=O)Nc2ccccc2C(=O)N2CCN(C)CC2)c1 ?
HCV inhibitor: 8%; Vaccinia mCherry: -19%; Pf growth 48h: 2%; Pf growth 96h: 4.7µM*; NS1 function inh: 12%; VACV Venus inh: -15%

Results for CCCCSCc1[nH]c(=O)[nH]c1C(=O)CCCCC(=O)OCC ?
HCV inhibitor: 15%; Vaccinia mCherry: inactive; Pf growth 48h: -15%; Pf growth 96h: -23%; NS1 function inh: 2%; VACV Venus inh: inconclusive

What do the screens show for `CC(=O)c1c(C)[nH]c(C(=O)OCC(=O)NCCC2=CCCCC2)c1C`?
HCV inhibitor: inconclusive; Vaccinia mCherry: -26%; Pf growth 48h: 13µM*; Pf growth 96h: inconclusive; VACV Venus inh: -23%

Results for Cc1ccccc1NC(=O)c1cc(S(=O)(=O)N2CCOCC2)ccc1F ?
HCV inhibitor: -2%; Pf growth 48h: -2%; Pf growth 96h: -1%; NS1 function inh: 8%

What do the screens show for `CCCCCCN1C[C@H](n2cc(-c3ccc(F)cc3)nn2)[C@@H](O)C[C@@H]1c1ccc(OC)cc1`?
Vaccinia mCherry: -9%; VACV Venus inh: -13%

What do the screens show for `CCN1CCN(c2cc(C)c3cc(NC(=O)c4ccccc4F)ccc3n2)CC1`?
Vaccinia mCherry: -11%; Pf growth 96h: 4.7µM*; NS1 function inh: -2%; VACV Venus inh: -12%

How did CN1CCN(S(=O)(=O)c2ccc(-c3ccc(Cl)cc3)cc2)CC1 do in these assays?
HCV inhibitor: 6%; Vaccinia mCherry: -18%; Pf growth 48h: -13%; NS1 function inh: 4%[9.22 µM]; VACV Venus inh: -12%

How did CN(C)CCNC(=O)/C=C/c1cn(-c2ccccc2)nc1-c1cc2ccccc2oc1=O do in these assays?
HCV inhibitor: 1%; Pf growth 48h: -16%; Pf growth 96h: 8.3µM*

Results for C=CCn1cc(C(=O)N2CCN(CC)CC2)c(=O)c2cc(S(=O)(=O)N(CC)CC)ccc21 ?
HCV inhibitor: inconclusive; Vaccinia mCherry: 1%; Pf growth 48h: 2%; Pf growth 96h: 18%; NS1 function inh: 5%; VACV Venus inh: -13%

How did COc1ccc(CCNC(=O)c2cc(CC(C)C)on2)cc1OC do in these assays?
HCV inhibitor: -21%; Vaccinia mCherry: inconclusive; Pf growth 96h: 7.4µM*; NS1 function inh: -135%; VACV Venus inh: inconclusive

How did O=C(CSc1nnc(SCc2ccc(Cl)cc2)s1)N/N=C/c1c[nH]c2ccccc12 do in these assays?
HCV inhibitor: inconclusive; Vaccinia mCherry: inconclusive; Pf growth 48h: 34%; Pf growth 96h: 12%; NS1 function inh: 10%; VACV Venus inh: 11µM*

How did C=CCN1CCN(C(c2cccc(OC)c2OC)c2nnnn2CCC(C)C)CC1 (stereo not given) do in these assays?
HCV inhibitor: -4%; Vaccinia mCherry: -25%; Pf growth 48h: 7.4µM*; Pf growth 96h: 10%; VACV Venus inh: -11%

What do the screens show for `CCn1c(=O)c2cc(C(=O)N(CCN(C)C)Cc3ccccc3)sc2c2ccccc21`?
Vaccinia mCherry: inconclusive; VACV Venus inh: -19%

How did Cc1ccc2nc(CN3CCN(S(=O)(=O)c4ccc(C(C)C)cc4)CC3)oc2c1 do in these assays?
Vaccinia mCherry: -29%; VACV Venus inh: -25%

Results for CC(C)c1ccc(NC(=O)CSc2nnc(-c3ccccc3)n2C)cc1 ?
Vaccinia mCherry: -21%; VACV Venus inh: -22%
